For 29 compounds, Potency results are on record in PubChem BioAssay (NCATS).

Test [1] is described as follows: Primary qHTS for inhibitors of nuclear receptor binding SET domain protein 2 (NSD2) in an isogenic RCH-ACV NSD2 p.E1099K mutant (9B) (AID 1645876). A general note: In qHTS, concentration-response curves come from the screen itself.
Test [2] in a line: Primary qHTS for inhibitors of nuclear receptor binding SET domain protein 2 (NSD2) in an RCH-ACV wild type WT cells (2C) (AID 1645877).

The structures appear in SMILES notation. Several values for one entry are separate records, joined by “and”; a condition that tells them apart may be missing. Identical values can stand only once. Results filed as inconclusive are left out. Activity calls are given as the source filed them. Calls follow the shape of the dose curve; as a rule, active = well fitted curve in the direction sought with a large enough effect; inconclusive = small, poorly fitted or top-dose-only effect, or another doubt; inactive = no such curve, though single readings can be large; an effect the other way counts as inactive or inconclusive.
Also: nearly all actives have a fitted effect of over 70% in size.
Potency is read from the fitted curve at half-maximal effect.

In the case of `CCCc1c2oc(C(=O)O)cc(=O)c2cc2c(=O)cc(C(=O)O)n(CC)c12`, the Potency entry in test [1] and in test [2] was “inactive” each time.
In the case of `O=C(COCCOCCOCC(=O)Nc1c(I)cc(I)c(C(=O)O)c1I)Nc1c(I)cc(I)c(C(=O)O)c1I`, the Potency entry in test [1] and in test [2] was “inactive” throughout.
As for `CC(=O)O[C@H]1CC[C@@]2(C)C(=CC[C@@H]3[C@@H]2CC[C@]2(C)C(C(C)=O)=CC[C@@H]32)C1`, the Potency entry in test [1] and in test [2] was “inactive” each time.
On to `CCCCOCCOC(=O)c1cccnc1`, for which the Potency entry in test [1] and in test [2] was “inactive” each time.
For `O=C(CCCl)NCc1ccccc1`, the Potency result in test [1] and in test [2] was “inactive” in each case.
As to `Cc1ccc(C(=O)C(=O)O)cc1C`, the Potency result in test [1] and in test [2] was “inactive” each time.
Consider `CC(COc1ccccc1)NN` (stereo not drawn), for which the Potency result in test [1] and in test [2] was “inactive” throughout.
Turning to `COc1cc(C=O)ccc1O`, the Potency result in test [1] and in test [2] was “inactive” each time.
As for `NC(=O)C1(N2CCCCC2)CCN(CCCN2c3ccccc3CCc3ccc(Cl)cc32)CC1`, the values for the Potency in test [1] and in test [2] were 9.44 µM (active) and 8.41 µM (active), respectively.
The matching figures for `O=C1CC(c2ccc(Cl)cc2)CC(=O)N1`: “inactive” and “inactive”.
With `CCOC(=O)c1ccc(OCCN2C[C@H](O)[C@@H](O)[C@H](O)[C@H]2CO)cc1`, the Potency result in test [1] and in test [2] was “inactive” throughout.
For the compound `Cn1cc(S(C)=O)c(=O)c2ccc(F)cc21` (stereo not drawn), the Potency result in test [1] and in test [2] was “inactive” in each case.
Regarding `CC(C)(C)c1ccc(O)c(O)c1`, the Potency in test [1] and in test [2] was 2.17 µM (active) throughout.
Turning to `Nc1c(I)cc(I)c(C(=O)N(CCC(=O)O)c2ccccc2)c1I`, the Potency entry in test [1] and in test [2] was “inactive” each time.
For the compound `CN1Cc2cc(C(=O)N3CCC(C4CCNCC4)CC3)ccc2N[C@@H](CC(=O)O)C1=O`, the Potency result in test [1] and in test [2] was “inactive” each time.
For `CCCCCCCC(=O)[O-].CCCCCCCC(=O)[O-].[Zn+2]`, the Potency result in test [1] and in test [2] was “inactive” throughout.
Turning to `Cc1sccc1Br`, the Potency entry in test [1] and in test [2] was “inactive” each time.
Regarding `C#Cc1ccc(-c2ccccc2F)cc1`, the Potency result in test [1] and in test [2] was “inactive” in each case.
Take `Cc1c(N)cccc1C(F)(F)F`: the Potency result in test [1] and in test [2] was “inactive” each time.
Take `Nc1ccc(O)cc1`: the Potency result in test [1] and in test [2] was “inactive” each time.
As to `COC(=O)/C=C\C(=O)OC`, the Potency result in test [1] and in test [2] was “inactive” in each case.
As to `O=[N+]([O-])c1ccc(O)c2ncccc12`, the Potency in test [1] is 1.88 µM (active) and 6.61 µM (active); in test [2] it was 841 nM (active) and 6.61 µM (active).
With `CCCCCC[C@@H](CCC)C(=O)O`, the Potency result in test [1] and in test [2] was “inactive” throughout.
Regarding `NC(=O)NC1N=C([O][Al])NC1=O` (stereo not drawn), the Potency result in test [1] and in test [2] was “inactive” each time.
Turning to `C[C@@H]1C[C@H]2[C@@H]3CCC4=CC(=O)C=C[C@]4(C)[C@@]3(F)[C@@H](O)C[C@]2(C)[C@@]1(O)C(=O)COC(=O)c1ccncc1`, the Potency entry in test [1] and in test [2] was “inactive” throughout.
Take `C=C(C)C(=O)OCC(O)CO` (stereo not drawn): the Potency result in test [1] and in test [2] was “inactive” each time.
Turning to `CCOC(=O)C(=O)CCCCCCl`, the Potency result in test [1] and in test [2] was “inactive” each time.
For the compound `O=C(OCCN1CCOCC1)c1cccnc1Nc1cccc(C(F)(F)F)c1`, the Potency result in test [1] and in test [2] was “inactive” throughout.
With `Cc1cccc(OCC(O)CNC(C)(C)C)c1C` (stereo not drawn), the Potency entry in test [1] and in test [2] was “inactive” in each case.
